Bioassay records: PubChem BioAssay, several laboratories
CYP2C9 act: increases human cytochrome P450 2C9 activity; activation factor at 5 µM; P11712; 96,000 compounds, 1.4% hits; recombinant CYP2C9, luciferin-H conversion, luminescence; hits give high values; factor 1 = untreated enzyme, 0 = blocked;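 active = activation factor of 2 or more for CYP2C9 at a 5 µM dose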;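 note: 0 = sulfaphenazole-blocked wells and 1 = vehicle-only wells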
Target sequence (P11712 whole entry, looked up): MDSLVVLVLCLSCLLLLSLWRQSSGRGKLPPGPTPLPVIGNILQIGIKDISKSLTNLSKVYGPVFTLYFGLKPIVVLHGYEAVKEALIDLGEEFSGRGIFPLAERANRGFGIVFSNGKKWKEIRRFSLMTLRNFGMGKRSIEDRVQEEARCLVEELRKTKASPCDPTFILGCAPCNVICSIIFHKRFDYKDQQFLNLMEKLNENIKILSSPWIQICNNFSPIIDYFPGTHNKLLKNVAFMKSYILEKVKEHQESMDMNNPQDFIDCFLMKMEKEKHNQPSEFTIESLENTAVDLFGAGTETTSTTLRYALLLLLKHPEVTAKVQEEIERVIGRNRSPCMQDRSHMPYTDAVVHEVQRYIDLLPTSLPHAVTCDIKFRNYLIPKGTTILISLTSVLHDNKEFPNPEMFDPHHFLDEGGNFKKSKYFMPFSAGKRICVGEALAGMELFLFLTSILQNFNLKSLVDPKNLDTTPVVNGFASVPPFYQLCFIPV
CYP2C19 inhib: inhibitors of human CYP2C19. inhibition, % at 5 µM. P33261. 96,000 compounds, 21% hits. CYP2C19 Supersomes, luciferin-H EGE luminescence, 30 min;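 active = CYP2C19 inhibition above a set limit at 5 µM in the primary screen, cut at about 50% in these data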;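 note: plate controls were negative control wells for no effect and 2.5 mM tranylcypromine positive control for full effect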
CYP2C9 inh: inhibitors of human CYP2C9 | 96,000 compounds, 20% hits | AID 777 | CYP2C9 Supersomes, luciferin-H conversion, luminescence | P11712 | inhibition, % at 5 µM;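 active = blocking of liver enzyme CYP2C9 beyond about 50% at 5 µM, limit read from the data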
CYP2C19 act: increases human CYP2C19 enzyme activity; recombinant CYP2C19, luciferin-H EGE luminescence; hits give high values; 0 = fully inhibited enzyme, 1 = untreated enzyme; activation factor at 5 µM; 96,000 tested, under 10 active;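 active = activation factor of at least 2 at 5 µM in the primary screen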;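 note: 0 = wells with 2.5 mM tranylcypromine and 1 = vehicle-only wells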
Cav3 T inh: blocks human Cav3.2 T-type calcium channel | Cav3.2-expressing cells, Fluo-4 calcium fluorescence FDSS; hits give low values | O95180 | B-score at 10 µM | AID 449739 | 100,000 compounds, 4% hits;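 active = single-dose well whose peak fluorescence ratio is a statistical outlier from its plate by either plate-standardised score or position-corrected B-score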
Numbers without * were called inactive. This is a sample that favours compounds with a hit; in the whole collection about 27% have one here.

`Cc1ccc(C)c(N2CCN(CCCNC(=O)Cn3cc4c(n3)CCCCC4)CC2)c1` gave CYP2C9 act 1, CYP2C19 inhib 27.5, CYP2C9 inh 0.0 and CYP2C19 act 0.7.
`COc1nc(OC/C(N)=N/O)nc(N2CCOCC2)n1` gave CYP2C9 act 0.9, CYP2C19 inhib 0.5, CYP2C9 inh 11.3, CYP2C19 act 1 and Cav3 T inh 0.141.
`CCOc1ccccc1N1CCN(S(=O)(=O)c2cccs2)CC1` gave CYP2C9 act 0.1, CYP2C19 inhib 93.1*, CYP2C9 inh 90.7*, CYP2C19 act 0.1 and Cav3 T inh -1.85.
For COc1cc(N2CCCC2)c(OC)cc1/C=C(/C#N)c1cccc(F)c1 the results were CYP2C9 act 0.8, CYP2C19 inhib 34.2, CYP2C9 inh 22.0, CYP2C19 act 0.7 and Cav3 T inh -2.99.
`COc1cc(NC(=O)CCCC(=O)OCC(F)(F)C(F)F)nc(OC)n1` gave CYP2C9 act 1.3, CYP2C19 inhib 75.8*, CYP2C9 inh -32.2, CYP2C19 act 0.2 and Cav3 T inh 0.717.
COc1ccc([C@H]2[C@@H]3C=CCC[C@@]3(C)C(=O)N2Cc2ccccc2)cc1Cl was read as Cav3 T inh -1.02.
Screening CCOc1ccc(N2CC(C(=O)Nc3ccc(F)cc3F)CC2=O)cc1 (stereo unspecified) returned CYP2C9 act 0.9, CYP2C19 inhib -0.8, CYP2C9 inh 11.6, CYP2C19 act 1 and Cav3 T inh -1.3.
For CCc1cn(S(=O)(=O)c2ccccc2OC)nc1N the results were CYP2C9 act 1.8, CYP2C19 inhib 50.0*, CYP2C9 inh -80.2, CYP2C19 act 0.5 and Cav3 T inh 1.04.
COc1cccc(/C=N/NC(=O)c2[nH]c(C)c(C(=O)N/N=C/c3cccc(OC)c3O)c2C)c1O was read as CYP2C9 act 1.1, CYP2C19 inhib -7.6, CYP2C9 inh -8.0, CYP2C19 act 1.1 and Cav3 T inh -0.136.
Screening Cc1nc(C)c(C(=O)C2=C(O)C(=O)N(CCCn3ccnc3)C2c2ccc(Cl)cc2)s1 (stereo unspecified) returned CYP2C9 act 0.4, CYP2C19 inhib 24.4, CYP2C9 inh 58.9*, CYP2C19 act 0.8 and Cav3 T inh 0.372.
COc1ccc(CNC(=O)CN(Cc2ccc(Cl)cc2)S(=O)(=O)c2ccccc2)cc1 was read as CYP2C9 act 0.7, CYP2C19 inhib 42.1, CYP2C9 inh 34.4, CYP2C19 act 0.6 and Cav3 T inh -0.938.
CCCC/C(O)=C1\C(=O)CC(C)(C)CC1=Nc1ccccc1OC was read as CYP2C9 act 0.1, CYP2C19 inhib 93.2*, CYP2C9 inh 90.3*, CYP2C19 act 0.1 and Cav3 T inh -1.9.
For CCOC(=O)C1=C(CSc2nccn2C)NC(=O)NC1c1ccc2c(c1)OCO2 (stereo unspecified) the results were CYP2C9 act 0.6, CYP2C19 inhib 88.4*, CYP2C9 inh 40.9, CYP2C19 act 0.1 and Cav3 T inh 0.0344.
Screening CN(C)c1nc2n(c(=O)n1)C(C#N)CS2 (stereo unspecified) returned Cav3 T inh -0.134.
CCN(CC(=O)NCc1cccs1)C(=O)c1cc(S(=O)(=O)N2CCOCC2)ccc1C was read as CYP2C9 act 0.8, CYP2C19 inhib 33.8, CYP2C9 inh 19.9, CYP2C19 act 0.7 and Cav3 T inh 0.416.
`CC1=CC(C)(C)Nc2ccc(OC(=O)c3ccco3)cc21` gave CYP2C9 act 1.5, CYP2C19 inhib 78.0*, CYP2C9 inh -45.6, CYP2C19 act 0.2 and Cav3 T inh 0.0669.
`COc1ccc(C(=O)c2ccccc2Cl)cc1` gave CYP2C9 act 2.5*, CYP2C19 inhib 81.3*, CYP2C9 inh -154.0, CYP2C19 act 0.2 and Cav3 T inh -0.869.
COc1cccc(C(=O)Nc2cc(C)ccc2NC(=O)COc2ccccc2)c1 was read as CYP2C9 act 0.9, CYP2C19 inhib -11.4, CYP2C9 inh 12.4 and CYP2C19 act 1.1.
`Cn1c(=O)c(=O)n(C)c2cc(S(=O)(=O)Nc3ccc(OC(F)(F)F)cc3)ccc21` gave CYP2C9 act 0.1, CYP2C19 inhib 82.3*, CYP2C9 inh 91.4*, CYP2C19 act 0.2 and Cav3 T inh 1.21.
Screening CN(C(=S)Nc1ccccc1F)C1(c2ccccc2Cl)CCCCC1=O (stereo unspecified) returned CYP2C9 act 1, CYP2C19 inhib 81.6*, CYP2C9 inh 2.8, CYP2C19 act 0.2 and Cav3 T inh 0.664.
`CCCc1cc(=O)[nH]c(Nc2ccc(O)cc2)n1` gave CYP2C9 act 1, CYP2C19 inhib 15.8, CYP2C9 inh -1.4, CYP2C19 act 0.8 and Cav3 T inh 1.09.
c1ccc(-n2nnc3cnccc32)cc1 was read as CYP2C9 act 1, CYP2C19 inhib 14.3, CYP2C9 inh 0.2, CYP2C19 act 0.9 and Cav3 T inh 0.741.
For Oc1ccc(Br)cc1-c1nc2cnccn2c1NC1CCCC1 the results were CYP2C9 act 0.5, CYP2C19 inhib 39.9, CYP2C9 inh 49.5, CYP2C19 act 0.6 and Cav3 T inh -2.79.
CSc1ccc(NC(=O)CC(C)=O)cc1 was read as CYP2C9 act 1.1, CYP2C19 inhib -0.8, CYP2C9 inh -13.9, CYP2C19 act 1 and Cav3 T inh -0.585.
Cc1ccc(C)n1N1C(=O)/C(=C\c2ccc(Cl)cc2)SC1=S was read as CYP2C9 act 0.8, CYP2C19 inhib -8.2, CYP2C9 inh 16.0, CYP2C19 act 1.1 and Cav3 T inh 0.0289.
CCc1c(C)nc2ncnn2c1N1CCC(C(=O)NCc2cccc(OC)c2)CC1 was read as CYP2C9 act 1, CYP2C19 inhib 5.9, CYP2C9 inh -2.1, CYP2C19 act 0.9 and Cav3 T inh 0.742.
Screening COc1ccccc1NC(=O)CCC(=O)Nc1ccccc1OC returned CYP2C9 act 3.1*, CYP2C19 inhib 7.4, CYP2C9 inh -209.5, CYP2C19 act 0.9 and Cav3 T inh 0.725.
Screening CS(=O)(=O)Cc1nc2ccccc2oc1=O returned CYP2C9 act 0.6, CYP2C19 inhib 63.9*, CYP2C9 inh 44.6, CYP2C19 act 0.4 and Cav3 T inh -0.688.
Cc1ccc(S(=O)(=O)NC(CN2CCOCC2)=NCCNS(=O)(=O)c2ccccc2)cc1 was read as CYP2C9 act 0.5, CYP2C19 inhib 28.8, CYP2C9 inh 52.2*, CYP2C19 act 0.7 and Cav3 T inh -0.0164.
CN(Cc1ccccc1)c1oc(COc2ccccc2F)nc1C#N was read as CYP2C9 act 0, CYP2C19 inhib 99.9*, CYP2C9 inh 98.7*, CYP2C19 act 0 and Cav3 T inh -4.53*.
For CC1(C)Cc2c(C#N)c(N3CCN(C(=O)c4ccccc4)CC3)nc(Cc3ccccc3)c2CO1 the results were CYP2C9 act 0, CYP2C19 inhib 47.5, CYP2C9 inh 98.5*, CYP2C19 act 0.5 and Cav3 T inh -2.04.
For N#C/C(=C\c1ccc[nH]1)Sc1nc2ccccc2s1 the results were CYP2C9 act 0.2, CYP2C19 inhib 91.7*, CYP2C9 inh 77.3*, CYP2C19 act 0.1 and Cav3 T inh -1.32.
For CC1CCc2sc3ncnc(N4CCOCC4)c3c2C1 (stereo unspecified) the results were CYP2C9 act 0.4, CYP2C19 inhib 95.5*, CYP2C9 inh 60.7*, CYP2C19 act 0 and Cav3 T inh -1.14.
